According to the supplement of paper PMC9694430:

Columns and labels:
Assay in all cases: thermal shift delta Tm vs DMSO control; higher = stronger stabilization (binding)
Conditions in all cases: 12.5 µM; protein concentration 2 µM
LOC_OS01G01410-cb001 = system: LOC_OS01G01410-cb001
In short: (§1)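 Thermal shift values come from differential scanning fluorimetry on purified rice kinase domains made in E. coli, with melting temperatures obtained from Boltzmann fits. Samples of 19.5 μl held 2 μM kinase, 100 mM potassium phosphate pH 7.5, 150 mM NaCl, 10% glycerol, 5 × SYPRO Orange and compound in DMSO, and were heated from 25°C to 95°C at 0.05°C/s. Each shift is a triplicate mean relative to the DMSO-only protein sample.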

LOC_OS01G02750-cb003 = system: LOC_OS01G02750-cb003
In short: as §1

LOC_OS01G10900-cb004 = system: LOC_OS01G10900-cb004
In short: as §1

LOC_OS01G13800-cb001 = system: LOC_OS01G13800-cb001
In short: as §1

LOC_OS01G14860-cb001 = system: LOC_OS01G14860-cb001
In short: as §1

LOC_OS01G21960-cb002 = system: LOC_OS01G21960-cb002
In short: as §1

LOC_OS01G39600-cb002 = system: LOC_OS01G39600-cb002
In short: as §1

LOC_OS01G48390-cb002 = system: LOC_OS01G48390-cb002
In short: as §1

LOC_OS01G51400-cb002 = system: LOC_OS01G51400-cb002
In short: as §1

LOC_OS01G52050-cb004 = system: T1, LOC_OS01G52050-cb004
T1 sequence (whole entry): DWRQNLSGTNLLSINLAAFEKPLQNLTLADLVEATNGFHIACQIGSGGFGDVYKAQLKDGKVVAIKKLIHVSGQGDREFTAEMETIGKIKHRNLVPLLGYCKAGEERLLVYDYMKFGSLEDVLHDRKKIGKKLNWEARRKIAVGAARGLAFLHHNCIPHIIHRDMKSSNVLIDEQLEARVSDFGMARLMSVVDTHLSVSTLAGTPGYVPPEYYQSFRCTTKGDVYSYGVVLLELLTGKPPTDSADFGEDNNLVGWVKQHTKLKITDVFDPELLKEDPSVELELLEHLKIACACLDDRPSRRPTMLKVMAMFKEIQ
In short: as §1

LOC_OS01G57100-cb003 = system: LOC_OS01G57100-cb003
In short: as §1

LOC_OS01G60330-cb001 = system: LOC_OS01G60330-cb001
In short: as §1

LOC_OS01G60700-cb002 = system: LOC_OS01G60700-cb002
In short: as §1

LOC_OS01G63280-cb003 = system: LOC_OS01G63280-cb003
In short: as §1

LOC_OS01G67340-cb003 = system: LOC_OS01G67340-cb003
In short: as §1

LOC_OS01G70970-cb002 = system: LOC_OS01G70970-cb002
In short: as §1

LOC_OS02G07810-cb001 = system: LOC_OS02G07810-cb001
In short: as §1

LOC_OS02G08530-cb003 = system: LOC_OS02G08530-cb003
In short: as §1

LOC_OS02G14120-cb001 = system: LOC_OS02G14120-cb001
In short: as §1

LOC_OS02G17970-cb001 = system: LOC_OS02G17970-cb001
In short: as §1
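Further: purified Escherichia coli-expressed rice kinase domain construct.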

SMILES	thermal shift delta Tm (LOC_OS01G01410-cb001)	thermal shift delta Tm (LOC_OS01G02750-cb003)	thermal shift delta Tm (LOC_OS01G10900-cb004)	thermal shift delta Tm (LOC_OS01G13800-cb001)	thermal shift delta Tm (LOC_OS01G14860-cb001)	thermal shift delta Tm (LOC_OS01G21960-cb002)	thermal shift delta Tm (LOC_OS01G39600-cb002)	thermal shift delta Tm (LOC_OS01G48390-cb002)	thermal shift delta Tm (LOC_OS01G51400-cb002)	thermal shift delta Tm (LOC_OS01G52050-cb004)	thermal shift delta Tm (LOC_OS01G57100-cb003)	thermal shift delta Tm (LOC_OS01G60330-cb001)	thermal shift delta Tm (LOC_OS01G60700-cb002)	thermal shift delta Tm (LOC_OS01G63280-cb003)	thermal shift delta Tm (LOC_OS01G67340-cb003)	thermal shift delta Tm (LOC_OS01G70970-cb002)	thermal shift delta Tm (LOC_OS02G07810-cb001)	thermal shift delta Tm (LOC_OS02G08530-cb003)	thermal shift delta Tm (LOC_OS02G14120-cb001)	thermal shift delta Tm (LOC_OS02G17970-cb001)
COc1ccc(COc2ccc(Cc3cnc(N)nc3N)cc2OC)cc1	-0.12 °C	1.12 °C	2.07 °C	0.44 °C	0.12 °C	0.25 °C	0.89 °C	-0.01 °C	0.2 °C	0.04 °C	-0.05 °C	0.76 °C	1.06 °C	0.32 °C	0.31 °C	0.08 °C	0.34 °C	-0.15 °C	1.94 °C	1.56 °C
Nc1ccc(-c2ccc3ncc4ccc(=O)n(-c5cccc(C(F)(F)F)c5)c4c3c2)cn1 [Torin 2]	1.14 °C	1.23 °C	-0.05 °C	-0.87 °C	2.07 °C	1.41 °C	0.74 °C	0.94 °C	0.41 °C	0.7 °C	0.64 °C	1.09 °C	1.01 °C	0.11 °C	0.33 °C	0.87 °C	0.19 °C	1.53 °C	1.62 °C	1.12 °C
Cc1cn(-c2cc(NC(=O)c3ccc(C)c(Nc4nccc(-c5cccnc5)n4)c3)cc(C(F)(F)F)c2)cn1 [Nilotinib (AMN-107)]	1.05 °C	0.56 °C	0.78 °C	-0.11 °C	0.32 °C	0.28 °C	0.67 °C	0.45 °C	0.48 °C	-0.02 °C	0.85 °C	1.29 °C	0.99 °C	0.49 °C	-0.08 °C	0.3 °C	0.5 °C	0.55 °C	0.37 °C	0.01 °C
CC(C)(C)c1cc(NC(=O)Nc2ccc(Oc3ccnc4[nH]c(=O)cnc34)cc2F)n(-c2ccccc2)n1	-0.24 °C	1.82 °C	0.63 °C	0.95 °C	6.67 °C	0.63 °C	0.19 °C	0.23 °C	0.46 °C	0.84 °C	1.77 °C	1.69 °C	1.38 °C	10.7 °C	0.45 °C	0.73 °C	0.8 °C	1.22 °C	4.49 °C	2.69 °C
COc1ccc([C@@H]2OC[C@H]3[C@@H]2CO[C@@H]3c2ccc(O[C@@H]3O[C@H](CO)[C@@H](O)[C@H](O)[C@H]3O)c(OC)c2)cc1OC [Forsythin]	0.23 °C	1.02 °C	0.51 °C	-0.29 °C	0.27 °C	0.16 °C	-0.84 °C	0.13 °C	0.31 °C	1.57 °C	0.47 °C	-0.03 °C	-0.08 °C	-0.19 °C	0.01 °C	0.21 °C	-0.9 °C	0.57 °C	0.19 °C	-0.6 °C
O=C1NC(=O)/C(=C/c2cccc(C(F)(F)F)c2)S1	-0.06 °C	0.14 °C	0.2 °C	0.24 °C	0.12 °C	0.28 °C	-0.09 °C	0.08 °C	0.11 °C	0.12 °C	0.63 °C	0.3 °C	0.3 °C	0.28 °C	0.15 °C	0.3 °C	0.46 °C	0.44 °C	-0.36 °C	0.43 °C
